# In the library only some 7.3% were active in any assay of this set; here they are far more common.
# ELG1 genotox: inducers of genotoxicity in HEK293T ELG1-luciferase cells; HEK293T ELG1-luciferase reporter, luminescence, 16 h; Potency, µM (series often up to 46 µM), hits mostly activators; 330,000 tested, 1.3% active; also: nearly all actives have a fitted effect of over 60% in size
#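 After overnight (16 hr) compound treatment at 37 °C, ELG1-luciferase HEK293T cells were lysed with ONE-Glo; luminescence quantified 30 min later at room temperature.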
# NPC1 promoter act: activators of NPC1 promoter; AID 485313; Potency, µM (top dose mostly 9.22 µM), usual class: activators; 320,000 tested, 2.4% active; Huh7 NPC1 promoter luciferase reporter, 24 h; also: nearly all actives have a fitted effect of over 60% in size
#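 Luminescence from an NPC1 promoter-driven luciferase reporter in stably transfected Huh7 cells was measured after 24 h compound treatment at 37 °C, followed by 10 min ambient incubation with luciferase detection reagent.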
# FLuc counter: counter-screen for miR-21 project: firefly luciferase inhibitors or activators; P08659; purified FLuc, Km substrates, luminescence inhibition; Potency, µM (highest dose often 57.5 µM), hits mostly inhibitors; 360,000 tested, 6.9% active; AID 588342; also: nearly all actives have a fitted effect of over 55% in size
# Target sequence (P08659 whole entry, looked up): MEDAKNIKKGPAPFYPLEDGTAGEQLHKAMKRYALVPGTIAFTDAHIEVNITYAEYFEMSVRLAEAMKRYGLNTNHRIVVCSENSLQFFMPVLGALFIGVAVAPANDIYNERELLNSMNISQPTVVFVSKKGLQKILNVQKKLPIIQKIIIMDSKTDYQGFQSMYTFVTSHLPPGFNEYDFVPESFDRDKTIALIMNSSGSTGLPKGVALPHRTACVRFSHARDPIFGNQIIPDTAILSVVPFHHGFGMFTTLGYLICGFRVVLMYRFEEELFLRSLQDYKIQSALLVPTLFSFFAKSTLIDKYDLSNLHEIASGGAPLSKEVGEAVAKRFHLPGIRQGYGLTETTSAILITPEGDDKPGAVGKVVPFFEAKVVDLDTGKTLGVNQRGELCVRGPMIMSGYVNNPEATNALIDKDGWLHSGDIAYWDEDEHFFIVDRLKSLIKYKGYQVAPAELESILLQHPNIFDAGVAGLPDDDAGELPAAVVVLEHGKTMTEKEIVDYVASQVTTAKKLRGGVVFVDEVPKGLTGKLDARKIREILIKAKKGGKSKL
#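 Purified P. pyralis luciferase (10nM final) with 10uM D-luciferin and 10uM ATP (Km levels) in 50mM Tris acetate pH 7.5, 10mM Mg acetate, 0.01% Tween-20, 0.05% BSA; qHTS 6-point titration, ~60 µM downward; luminescence read.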
# KinaseGlo FLuc: blocks Kinase-Glo luciferase, a counter-screen artifact | AID 1379 | 200,000 tested, 0.28% active | Kinase-Glo luciferase, ATP luminescence, 8 min | Potency, µM (series often up to 38.3 µM), most hits filed as inhibitors; also: nearly all actives have a fitted effect of over 60% in size
#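 Kinase-Glo luciferase light output from ATP and luciferin was measured with 10 uM ATP, within the enzyme's linear range. Buffer: 50 mM imidazole pH 7.2, 50 mM KCl, 7 mM MgCl2, 0.01% Tween 20, 0.05% BSA; luminescence read after 8 min at ambient temperature.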
# SMN2 splice enh: SMN2 splice variant enhancement | HEK293 SMN2-luciferase splicing reporter, luminescence, 30-36 h | Potency, µM (top dose mostly 46.1 µM), usual class: activators | 210,000 tested, 2.8% active; also: nearly all actives have a fitted effect of over 55% in size
#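 HEK293 cells carry an SMN2 minigene-luciferase reporter in which exon 7 inclusion puts luciferase in frame. Cells were seeded at 2000 cells/well, attached for 10-12 hours, then exposed to compounds for 30-36 hours at 37C before ONE-Glo luminescence.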
# Rab9 promoter act: activators of Rab9 promoter | Huh7 Rab9 promoter-luciferase reporter, luminescence, 24 h | 320,000 tested, 2.8% active | Potency, µM (series often up to 9.22 µM), hits mostly activators; also: nearly all actives have a fitted effect of over 60% in size
#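 Huh7 reporter line, Rab9 promoter upstream of luciferase. Compound exposure 24 h at 37 °C in reduced-serum medium with 10% FBS. Read-out: luminescence.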
# Hits are given with their value; i = inactive; ? = inconclusive; nt = not tested or not shown; [ ] = another dose, or the depositor's remark. Calls follow the shape of the dose curve; as a rule, active = well fitted curve in the direction sought with a large enough effect; inconclusive = small, poorly fitted or top-dose-only effect, or another doubt; inactive = no such curve, though single readings can be large; an effect the other way counts as inactive or inconclusive.
SMILES,ELG1 genotox,NPC1 promoter act,FLuc counter,KinaseGlo FLuc,SMN2 splice enh,Rab9 promoter act
CC(=O)Nc1cccc(NC(=O)CCCC(=O)O)c1,i,i,i,i,i,i
O=C(Nc1nc2ccccc2s1)NC1CCCCC1,?,1.41µM,1.9µM,i,nt,0.631µM
c1cncc(-c2noc(-c3ccco3)n2)c1,?,3.16µM,?,i,i,3.98µM
COc1cc(C2CC(c3cccnc3)=NN2c2ccc(F)cc2)cc(OC)c1OC (stereo not drawn),?,i,i,i,?,i
CCC(=O)Nc1cccc(-c2nc3ccc(C)cc3o2)c1,?,2.8µM,2.4µM,nt,nt,4.5µM
O=C(Nc1sc2c(c1C(=O)N1CCOCC1)CCCCC2)c1cccnc1,i,i,i,i,i,i
COC(=O)c1ccc(Cn2nc(-c3ccccc3)ccc2=O)cc1,i,i,i,nt,nt,i
O=C(NCc1cccs1)c1ccc(CSc2nc3cccnc3n2Cc2ccccc2F)cc1,nt,nt,i,nt,nt,nt
O=C(Nc1ccc(NC(=O)c2ccco2)cc1)c1ccc2c(c1)OCCO2,?,i,?,i,i,i
Cc1cnc(CNC(=O)c2ccc3oc(Cc4ccccc4)nc3c2)[nH]1,i,i,i,nt,nt,i
CC(C)(C)c1ccc(C(=O)Nc2ccccc2C(=O)NCCN2CCOCC2)cc1,i,i,5.36µM,nt,nt,i
Cc1ccc(NC(=O)c2ccc([N+](=O)[O-])cc2Cl)nc1,?,2.5µM,12µM,i,5µM,2.8µM
Cc1ccc(OCc2ccc(C(=O)O)o2)cc1C,?,?,11µM,nt,nt,?
CN(C)c1ccc(CNn2cnnc2SCc2ccccc2F)cc1,?,i,i,i,?,i
CCCN1C(=O)c2ccc(C(=O)Nc3nccs3)cc2C1=O,i,i,?,i,i,i
COc1ccc(C2CC2/C(C)=N/OC(=O)C2CC2)cc1 (stereo not drawn),i,i,i,i,i,i
COc1cc2sc(NC(=O)c3ccco3)nc2cc1Cl,2.31µM,0.708µM,?,nt,nt,0.562µM
N/C(=N\OC(=O)c1cccc(Cl)c1)c1ccccn1,?,3.2µM,0.6µM,i,14µM,3.2µM
COc1ccc(C(=O)Nc2cccc(C(=O)N/N=C/c3ccc(OC)cc3OC)c2)cc1,i,?,1.9µM,nt,nt,4µM
CN1CCN(C(=O)c2cn(-c3ccccc3)nc2-c2cccs2)CC1,i,i,?,i,i,i
O=C(Cc1cccs1)Nc1ccc(F)cc1F,i,i,i,nt,nt,i
COc1ccc(Nc2cc(C)c3cc([N+](=O)[O-])ccc3n2)cc1,i,i,17µM,nt,nt,i
CCCc1ccc2oc(C(=O)N3CCC(COC)C3)c(C)c2c1 (stereo not drawn),?,2.8µM,12µM,nt,nt,2.8µM
COc1cc2c(C#CCCCO)c(-c3ccc(C#N)cc3)oc(=O)c2cc1OC,i,i,i,nt,nt,i
COc1ccc(-c2cccc(-c3cc(=O)oc4cc(OC)cc(OC)c34)c2)cc1,i,nt,nt,nt,nt,nt
SMILES,ELG1 genotox,NPC1 promoter act,FLuc counter,KinaseGlo FLuc,SMN2 splice enh,Rab9 promoter act
COC(=O)c1ccc(COc2ccc(/C=N/Nc3cccc(C(=O)O)c3)cc2)cc1,?,0.71µM,2.7µM,nt,nt,0.4µM
CCCn1cccc(C(=O)Nc2ccc(OC)cc2)c1=O,i,?,?,nt,nt,?
CN(CC(=O)Nc1ccc(F)c(F)c1)S(=O)(=O)c1cccs1,i,i,i,nt,nt,i
CCc1nnc(NC(=O)CSc2ccc(-c3nc4ccc(C)cc4[nH]3)cn2)s1,13µM,2.8µM,1.7µM,nt,nt,3.2µM
O=C(CN1C(=O)CC(c2ccco2)Sc2ccccc21)Nc1ccccc1F (stereo not drawn),i,i,i,i,i,i
CC(C)c1ccc(/C=C2\SC(=S)N(CCC(=O)N3CCCCC3CCO)C2=O)cc1 (stereo not drawn),i,i,3.4µM,nt,nt,i
Cc1ccc(NC2Sc3ccccc3NC2=O)cc1 (stereo not drawn),?,4µM,2.1µM,i,11µM,1.4µM
CCC(C)c1ccc(NC(=O)C2=CC=CN3CCS(=O)(=O)N=C23)cc1 (stereo not drawn),?,i,2.1µM,nt,nt,?
CCOc1ccc(C(=O)N(CC(=O)Nc2cccc(C)c2C)CC2CCCO2)cc1OC (stereo not drawn),i,i,i,nt,nt,i
Cc1cc2c(cc3c(SCc4ccccc4Cl)nnc(C)n32)o1,nt,nt,13µM,nt,nt,nt
CN=c1scc(-c2ccccc2Br)n1/N=C/c1ccc[nH]1,0.46µM,?,1.1µM,i,nt,?
O=C(/C=C\Nc1ccc2c(c1)OCO2)c1ccc(Cl)s1,0.82µM,0.4µM,0.24µM,i,3.5µM,0.32µM
CC1CCN(C(=O)Nc2ccc3nsnc3c2)CC1,?,?,13µM,i,i,4.5µM
Cc1ccc2nc(SCC(=O)NCc3ccco3)[nH]c2c1,i,i,i,i,i,i
CCCCN(CC)CCCNC(=O)C1CCN(c2nc3ccc(CC)cc3s2)CC1,nt,nt,19µM,nt,i,nt
CC(c1ccccc1)c1nnc(NC(=O)Nc2ccccc2F)s1 (stereo not drawn),i,?,?,nt,nt,i
Cc1nnc(NC(=O)CCC(=O)NCc2cccs2)s1,i,i,i,i,i,i
COc1ccc2nc(NC(=O)c3ccco3)sc2c1,0.58µM,0.32µM,0.54µM,nt,nt,0.11µM
Cc1csc2c(=O)sc(NC(=O)c3ccco3)nc12,i,i,?,nt,nt,i
O=C(c1ccc2c3c(cccc13)CC2)C1CCCN(C(=O)c2ccc[n+]([O-])c2)C1 (stereo not drawn),i,i,i,nt,nt,i
CCOc1ccc(NS(=O)(=O)c2ccc(C(=O)N(C)CC(=O)Nc3ccc(C)cc3)cc2)cc1,i,i,i,nt,nt,i
COc1ccc(C(=O)N[C@H](C(=O)Nc2nc3ccccc3[nH]2)C(C)C)cc1,11.6µM,i,6.75µM,i,10µM,i
Cc1cccc(NC(=O)Nc2cnccn2)c1,i,i,?,i,i,i
COc1ccccc1/C=C/C(=O)c1ccc(Cl)cc1,?,?,7.6µM,i,i,i
Cc1ccccc1OCc1nnc(SCC(=O)Nc2ccc3c(c2)oc2ccccc23)n1C,?,i,i,i,?,i
SMILES,ELG1 genotox,NPC1 promoter act,FLuc counter,KinaseGlo FLuc,SMN2 splice enh,Rab9 promoter act
CCc1ccc(-c2nc(SCC(=O)N3CCOCC3)n[nH]2)cc1,i,i,17µM,nt,nt,i
Cc1cc(NS(=O)(=O)c2ccc(NC(=O)c3ccc([N+](=O)[O-])s3)cc2)nc(C)n1,i,nt,nt,nt,nt,nt
Cn1c(O)c(N=NC(=O)CNC(=O)c2ccccc2)c2ccccc21,i,i,i,nt,nt,i
CCCS(=O)(=O)NCCc1csc(-c2ccc(OC)c(OC)c2)n1,i,i,i,nt,nt,i
Cn1ccc2c(OCC(=O)Nc3ccc(OC(F)(F)F)cc3)cccc2c1=O,nt,nt,i,nt,nt,nt
COc1cccc(-c2cc(C(=O)N3CCOCC3)no2)c1,?,1.3µM,8.5µM,nt,nt,1.4µM
COc1ccc2c(c1OC)C(=O)N(c1cccc(NC(C)=O)c1)C2,?,i,11µM,nt,nt,i
COc1ccc(NC(=O)c2ccccc2C)cc1,?,1.4µM,9.5µM,nt,nt,3.2µM
Cc1nc2ccccc2nc1Nc1cccc(Cl)c1,i,i,i,nt,nt,i
COc1ccc2c(N)c(C(=O)NN)[nH]c2c1,i,i,17µM,nt,nt,i
Nc1[nH]c(N=NC(=O)c2ccc(F)cc2)c2ccccc12,?,?,7.57µM,?,nt,3.98µM
O=C1C(Cl)=C(N2CCCCC2)C(=O)C(Cl)=C1c1cnc(N2CCCCC2)s1,i,i,9.5µM,i,i,i

# Bioassay records: PubChem, National Center for Advancing Translational Sciences (NCATS)
